# According to the supplement of paper PMC8728848:
# Many of the other results were omitted from the sample, so the strongest signals are more common in it than they were.
# Legend:
# Assay in all cases: glycan array binding signal (z-score within array); higher = stronger binding
# Conditions in all cases: glycan notation: IUPAC condensed, linker removed
# [1] = target: Fuc(a1-2)Gal(b1-4)GlcNAc(b1-2)Man
# Method in brief: (§1)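 Columns mapping to the same glycan were averaged after glycan names were converted to IUPAC-condensed notation. The data come from 3228 arrays in the Consortium for Functional Glycomics database, limited to those with an available protein sequence. Binding is reported as a within-array Z-score averaged across arrays of one protein sequence and across linkers.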
# [2] = target: Fuc(a1-2)Gal(b1-4)[Fuc(a1-3)]GlcNAc(b1-2)[Fuc(a1-2)Gal(b1-4)[Fuc(a1-3)]GlcNAc(b1-4)]Man(a1-3)[Fuc(a1-2)Gal(b1-4)[Fuc(a1-3)]GlcNAc(b1-2)Man(a1-6)]Man(b1-4)GlcNAc(b1-4)GlcNAc
# Method in brief: as §1
# [3] = target: Fuc(a1-2)Gal6S(b1-4)Glc6S
# Method in brief: as §1
# [4] = target: Fuc(a1-2)[Gal(a1-3)]Gal(b1-3)GalNAc
# Method in brief: as §1
# [5] = target: Fuc(a1-2)[Gal(a1-3)]Gal(b1-4)GlcNAc(b1-2)Man(a1-3)[Fuc(a1-2)[Gal(a1-3)]Gal(b1-4)GlcNAc(b1-2)Man(a1-6)]Man(b1-4)GlcNAc(b1-4)[Fuc(a1-6)]GlcNAc
# Method in brief: as §1
# [6] = target: Fuc(a1-2)[Gal(a1-4)]Gal(b1-4)GlcNAc
# Method in brief: as §1
# [7] = target: Fuc(a1-2)[GalNAc(a1-3)]Gal(b1-4)GlcNAc(b1-6)GalNAc
# Method in brief: as §1
# [8] = target: Fuc(a1-3)[Gal(b1-4)]GlcNAc
# Method in brief: as §1
# [9] = target: Fuc(a1-3)[Gal(b1-4)]GlcNAc(b1-3)Gal(b1-4)[Fuc(a1-3)]GlcNAc
# Method in brief: as §1
# [10] = target: Fuc(a1-3)[Gal(b1-4)]GlcNAc(b1-3)Gal(b1-4)[Fuc(a1-3)]GlcNAc(b1-3)Gal(b1-4)[Fuc(a1-3)]GlcNAc
# Method in brief: as §1
# [11] = target: Fuc(a1-3)[Gal(b1-4)]GlcNAc(b1-4)Gal(b1-4)[Fuc(a1-3)]GlcNAc(b1-4)Gal(b1-4)[Fuc(a1-3)]GlcNAc
# Method in brief: as §1
# [12] = target: Fuc(a1-4)GlcNAc
# Method in brief: as §1
# [13] = target: Gal(a1-3)Gal(b1-3)[Fuc(a1-4)]GlcNAc(b1-2)Man(a1-3)[Gal(a1-3)Gal(b1-3)[Fuc(a1-4)]GlcNAc(b1-2)Man(a1-6)]Man(b1-4)GlcNAc(b1-4)GlcNAc
# Method in brief: as §1
# [14] = target: Gal(a1-3)[Gal(a1-4)]Gal(b1-4)GlcNAc
# Method in brief: as §1
# [15] = target: Gal(a1-4)Gal(b1-3)GlcNAc(b1-2)Man(a1-3)[Gal(a1-4)Gal(b1-3)GlcNAc(b1-2)Man(a1-6)]Man(b1-4)GlcNAc(b1-4)GlcNAc
# Method in brief: as §1
# [16] = target: Gal(b1-3)Gal
# Method in brief: as §1
# [17] = target: Gal(b1-3)GalNAc
# Method in brief: as §1
# [18] = target: Gal(b1-3)[Neu5Ac(a2-6)]GalNAc
# Method in brief: as §1
# [19] = target: Gal(b1-3)[Neu5Ac(a2-6)]GlcNAc(b1-4)Gal(b1-4)Glc
# Method in brief: as §1
# [20] = target: Gal(b1-4)GlcNAc(b1-2)Man(a1-3)[Gal(b1-4)GlcNAc(b1-2)Man(a1-6)][Gal(b1-4)GlcNAc(b1-4)]Man(b1-4)GlcNAc(b1-4)[Fuc(a1-6)]GlcNAc
# Method in brief: as §1
# [21] = target: Gal(b1-4)GlcNAc(b1-2)Man(a1-3)[Man(a1-6)]Man(b1-4)GlcNAc(b1-4)GlcNAc
# Method in brief: as §1
# [22] = target: Gal(b1-4)GlcNAc(b1-3)Gal(b1-4)GlcNAc(b1-2)Man(a1-3)[Gal(b1-4)GlcNAc(b1-3)Gal(b1-4)GlcNAc(b1-2)Man(a1-6)]Man(b1-4)GlcNAc(b1-4)GlcNAc
# Method in brief: as §1
# [23] = target: Gal(b1-4)GlcNAc(b1-3)Gal(b1-4)GlcNAc(b1-3)Gal(b1-4)GlcNAc(b1-2)Man(a1-3)[Gal(b1-4)GlcNAc(b1-3)Gal(b1-4)GlcNAc(b1-3)Gal(b1-4)GlcNAc(b1-2)Man(a1-6)]Man(b1-4)GlcNAc(b1-4)GlcNAc
# Method in brief: as §1
# [24] = target: Gal(b1-4)GlcNAc(b1-3)Gal(b1-4)GlcNAc(b1-3)Gal(b1-4)GlcNAc(b1-3)Gal(b1-4)GlcNAc(b1-3)Gal(b1-4)GlcNAc(b1-2)Man(a1-3)[Gal(b1-4)GlcNAc(b1-3)Gal(b1-4)GlcNAc(b1-3)Gal(b1-4)GlcNAc(b1-3)Gal(b1-4)GlcNAc(b1-3)Gal(b1-4)GlcNAc(b1-2)Man(a1-6)]Man(b1-4)GlcNAc(b1-4)GlcNAc
# Method in brief: as §1
# [25] = target: Gal(b1-4)GlcNAc(b1-3)[Fuc(a1-3)GlcNAc(b1-6)]Gal(b1-4)Glc
# Method in brief: as §1
# [26] = target: Gal6S(b1-4)Glc
# Method in brief: as §1
# [27] = target: GalNAc(b1-4)GlcNAc(b1-2)Man(a1-3)[GalNAc(b1-4)GlcNAc(b1-2)Man(a1-6)]Man(b1-4)GlcNAc(b1-4)GlcNAc
# Method in brief: as §1
# [28] = target: GalNAc(b1-6)GalNAc
# Method in brief: as §1
# [29] = target: GalNAc6S(b1-4)GlcNAc
# Method in brief: as §1
# [30] = target: Glc(a1-6)Glc(a1-6)Glc(a1-6)Glc
# Method in brief: as §1
# [31] = target: GlcNAc(a1-4)Gal(b1-3)GlcNAc
# Method in brief: as §1
# [32] = target: GlcNAc(b1-2)Man(a1-3)[GlcNAc(b1-4)][GlcNAc(b1-2)Man(a1-6)]Man(b1-4)GlcNAc(b1-4)[Fuc(a1-6)]GlcNAc
# Method in brief: as §1
# [33] = target: GlcNAc(b1-3)Gal(b1-4)GlcNAc
# Method in brief: as §1
# [34] = target: GlcNAc(b1-3)Gal(b1-4)GlcNAc(b1-6)[GlcNAc(b1-3)Gal(b1-3)]GalNAc
# Method in brief: as §1
# [35] = target: GlcNAc(b1-3)[GlcNAc(b1-6)]GalNAc
# Method in brief: as §1
# [36] = target: GlcNAc(b1-6)GalNAc
# Method in brief: as §1
# [37] = target: Kdn(a2-3)Gal(b1-4)[Fuc(a1-3)]GlcNAc
# Method in brief: as §1
# [38] = target: Neu5Ac(a2-3)Gal(b1-4)GlcNAc(b1-3)Gal(b1-4)GlcNAc(b1-3)Gal(b1-4)GlcNAc(b1-2)Man(a1-3)[Neu5Ac(a2-3)Gal(b1-4)GlcNAc(b1-3)Gal(b1-4)GlcNAc(b1-3)Gal(b1-4)GlcNAc(b1-2)Man(a1-6)]GalNAc
# Method in brief: as §1
# [39] = target: Neu5Ac(a2-3)Gal(b1-4)GlcNAc(b1-3)Gal(b1-4)GlcNAc(b1-3)GalNAc
# Method in brief: as §1
# [40] = target: Neu5Ac(a2-3)Gal(b1-4)[Fuc(a1-3)]GlcNAc(b1-2)Man
# Method in brief: as §1
# [41] = target: Neu5Ac(a2-6)Gal(b1-4)GlcNAc(b1-2)Man(a1-3)[GlcNAc(b1-2)Man(a1-6)]Man(b1-4)GlcNAc(b1-4)GlcNAc
# Method in brief: as §1
# [42] = target: Neu5Ac(a2-6)Gal(b1-4)GlcNAc(b1-2)Man(a1-3)[GlcNAc(b1-4)][Neu5Ac(a2-6)Gal(b1-4)GlcNAc(b1-2)Man(a1-6)]Man(b1-4)GlcNAc(b1-4)GlcNAc
# Method in brief: as §1
# [43] = target: Neu5Ac(a2-6)Gal(b1-4)GlcNAc(b1-2)Man(a1-3)[Neu5Ac(a2-3)Gal(b1-4)GlcNAc(b1-2)Man(a1-6)]Man(b1-4)GlcNAc(b1-4)GlcNAc
# Method in brief: as §1
# [44] = target: Neu5Ac9Ac(a2-3)Gal(b1-4)GlcNAc
# Method in brief: as §1
# [45] = target: Neu5Gc(a2-3)Gal(b1-4)[Fuc(a1-4)]GlcNAc
# Method in brief: as §1
binder,measurement,setting,value
"MGL1 (Mus musculus), P49300 (protein) MIYENLQNSRIEEKTQEPGKAPSQSFLWRILSWTHLLLFSLGLSLLLLVVVSVIGSQNSQLRRDLGTLRATLDNTTSKIKAEFQSLDSRADSFEKGISSLKVDVEDHRQELQAGRDLSQKVTSLESTVEKREQALKTDLSDLTDHVQQLRKDLKALTCQLANLKNNGSEVACCPLHWTEHEGSCYWFSESEKSWPEADKYCRLENSHLVVVNSLEEQNFLQNRLANVVSWIGLTDQNGPWRWVDGTDFEKGFKNWAPLQPDNWFGHGLGGGEDCAHITTGGPWNDDVCQRTFRWICEMKLAKES",glycan array binding signal (z-score),[1],0.007
same,glycan array binding signal (z-score),[2],0.824
same,glycan array binding signal (z-score),[3],0.081
same,glycan array binding signal (z-score),[4],-0.265
same,glycan array binding signal (z-score),[5],-1.16
same,glycan array binding signal (z-score),[6],1.45
same,glycan array binding signal (z-score),[7],0.044
same,glycan array binding signal (z-score),[8],5.46
same,glycan array binding signal (z-score),[9],3.95
same,glycan array binding signal (z-score),[10],5.1
same,glycan array binding signal (z-score),[11],9.12
same,glycan array binding signal (z-score),[12],0.064
same,glycan array binding signal (z-score),[13],-0.177
same,glycan array binding signal (z-score),[14],1.06
same,glycan array binding signal (z-score),[15],2.41
same,glycan array binding signal (z-score),[16],-0.039
same,glycan array binding signal (z-score),[17],-0.112
same,glycan array binding signal (z-score),[18],-0.361
same,glycan array binding signal (z-score),[19],0.273
same,glycan array binding signal (z-score),[20],3.48
same,glycan array binding signal (z-score),[21],0.201
same,glycan array binding signal (z-score),[22],2.62
same,glycan array binding signal (z-score),[23],3.01
same,glycan array binding signal (z-score),[24],2.31
same,glycan array binding signal (z-score),[25],4.54
same,glycan array binding signal (z-score),[26],0.208
same,glycan array binding signal (z-score),[27],0.218
same,glycan array binding signal (z-score),[28],-0.374
same,glycan array binding signal (z-score),[29],0.509
same,glycan array binding signal (z-score),[30],-0.085
same,glycan array binding signal (z-score),[31],0.26
same,glycan array binding signal (z-score),[32],0.417
same,glycan array binding signal (z-score),[33],0.138
same,glycan array binding signal (z-score),[34],-0.907
same,glycan array binding signal (z-score),[35],-0.368
same,glycan array binding signal (z-score),[36],0.042
same,glycan array binding signal (z-score),[37],0.025
same,glycan array binding signal (z-score),[38],3.39
same,glycan array binding signal (z-score),[39],-0.308
same,glycan array binding signal (z-score),[40],-0.66
same,glycan array binding signal (z-score),[41],-0.089
same,glycan array binding signal (z-score),[42],-0.48
same,glycan array binding signal (z-score),[43],-0.988
same,glycan array binding signal (z-score),[44],-0.495
same,glycan array binding signal (z-score),[45],-0.153
